The panel holds about 83,000 compounds, 20% with a hit somewhere; the sample as a whole holds those more often.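 Results are percent growth after 48 hours of single-concentration exposure. 100 means growth as in untreated cells, lower positive values show inhibition; negative values down to -100 show cell death.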 A number with no mark means an inactive call. The source made the active and inactive calls. The calls were made as follows: active = growth percent below 10; inactive = the rest.
Key:
Test in all cases: NCI-60 one-dose screen, 48 h (100 = growth as untreated, 0 = no growth, -100 = all killed)
Conditions in all cases: 10 µM unless noted
[1] = tested on: HCT-15 colon
[2] = tested on: HT29 colon
[3] = tested on: SNB-75 CNS
[4] = tested on: SNB-19 CNS
[5] = tested on: U251 CNS
[6] = tested on: PC-3 prostate
[7] = tested on: SK-MEL-5 melanoma
[8] = tested on: UACC-62 melanoma
[9] = tested on: LOX IMVI melanoma
[10] = tested on: SK-MEL-28 melanoma

Row | Structure (SMILES) | growth [1] | growth [2] | growth [3] | growth [4] | growth [5] | growth [6] | growth [7] | growth [8] | growth [9] | growth [10]
1 | CC(=O)c1c([Si](C)(C)C)c2cc(C#N)ccn2c1C(=O)c1ccc(Br)cc1 | 85.1% | 67.8% | 95.1% | 86.9% | 93.2% | 76% | 91.2% | 74.9% | 99.6% | 92.1%
2 | O=C(/C=C/c1cccc(F)c1)c1cccc(OCCCOc2cccc(C(=O)/C=C/c3cccc(F)c3)c2)c1 | 9.37% (active) | 9.59% (active) | 112% | 65.1% | 34.5% | 36.9% | 99.4% | 81.3% | -37.9% (active) | 106%
3 | COc1ccc(C2CC(c3cccc(OCCCCOc4cccc(C5=NN(C(C)=O)C(c6ccc(OC)cc6)C5)c4)c3)=NN2C(C)=O)cc1 (stereo not given) | 75% | 89.3% | 75.4% | 64.5% | 81.9% | 48.4% | 11.8% | 57.1% | 62.2% | 97.2%
4 | Cc1ccc2c(n1)C(=O)C(Cl)=C(Nc1cccc(C(F)(F)F)c1)C2=O | -61.1% (active) | 105% | 109% | 101% | 95.7% | 69.6% | 96.9% | 97.6% | -61.8% (active) | 78.5%
5 | CCOC(=O)c1cnc2c(-c3ccc(Cl)c(Cl)c3)cnn2c1 | 40.8% | 56.8% | 59.9% | 82.5% | 80.4% | 73% | 79.8% | 60.8% | 79% | 80.4%
6 | COc1ccc([C@@H]2C(=O)N(c3cc(OC)c(OC)c(OC)c3)[C@H]2c2ccc(OC)c(O)c2)cc1 | 10.8% | -12% (active) | 43.1% | 29.7% | 19.3% | 29.8% | -22.9% (active) | 29.2% | 19.4% | 67.8%
7 | COc1ccc(-c2nc(C#N)c(N3CCC(S(=O)(=O)N4CCOCC4)CC3)o2)cc1 | 105% | 101% | 103% | 96.9% | 104% | 98.2% | 97.1% | 96.3% | 100% | 99%
8 | COc1ccc(-c2cc(-c3ccc(N(C)C)cc3)n3c(n2)nc2ccccc23)cc1 | 50.7% | 54.1% | 95.2% | 67.2% | 40.5% | 28.1% | 3.05% (active) | 48.2% | 66.3% | 77%
9 | CN1CCN(c2ccc(Nc3nc(NCCNC(=O)c4ccccc4)c4sccc4n3)cc2)CC1 | 20.7% | 4.23% (active) | 81% | 88.4% | 18.3% | 61.8% | 21.3% | 53% | 5.15% (active) | 59.5%
10 | COc1ccc(OC)c(CCn2cncc2-c2c[nH]c3ccc(Cl)cc23)c1 | 32.8% | 10.1% | 21.4% | 60.4% | 47.1% | 39.1% | -19.8% (active) | 40.7% | 47.3% | 67.7%
11 | Cn1c(SCC(=O)c2ccco2)nc2ccccc2c1=O | 84.9% | 118% | 86.2% | 102% | 105% | 93.6% | 98.1% | 87% | 95.2% | 108%
12 | C/C(=C(/C)C1CC1CCNC1CCC(NC(=O)OC(C)(C)C)CC1)c1ccccc1 (stereo not given) | 42.6% | 11.9% | 60.1% | 91.3% | 61.3% | 63.8% | 45.7% | 83.1% | 10.2% | 35.5%
13 | CCN(CC)c1ccc(/C=N/NC(=O)c2ccc(S(N)(=O)=O)cc2)c(O)c1 | 20.9% | 25.4% | 47.8% | 29.9% | 20.8% | 34.9% | -7.45% (active) | -3.75% (active) | 0.484% (active) | 20.6%
14 | O=C(N/N=C\c1ccc(F)cc1)c1ccc2nc(-c3ccc(Br)cc3)[nH]c2c1 | 22.2% | -58.9% (active) | 53.7% | 23.2% | -62.1% (active) | 40.4% | 56.3% | 49.2% | -12.3% (active) | 10.8%
15 | COc1ccc2c(c1)C=CC1(O2)Oc2ccc(OC)cc2C=C1C (stereo not given) | 24.7% | 4.04% (active) | -8.45% (active) | 27.5% | 12.3% | 29.8% | 24.9% | 19.1% | 22.2% | 54.2%
16 | O=C1C(SCc2ccccc2)=C(Cl)CN1c1ccc(Cl)cc1 | 88.6% | 84.5% | 103% | 96.9% | 86.3% | 107% | 99.3% | 93.5% | 5.82% (active) | 88.1%
17 | CCOP(=O)(OCC)OC[C@]12CCC(C)(C)CC1C1=CC[C@@H]3[C@@]4(C)CCCNC(C)(C)[C@@H]4CC[C@@]3(C)[C@]1(C)CC2 (stereo not given in full) | 44.3% | 42% | 93.6% | 87% | 56.3% | 51.3% | 80.7% | 90.5% | 25.3% | 101%
18 | O=C(/C=C/c1ccccc1Cl)Nc1ncc(Cc2cc(Cl)ccc2Cl)s1 | 21.7% | -18% (active) | 1.14% (active) | 21% | 16.6% | 39.8% | 25.7% | 23.2% | 35% | 55.4%
19 | CC(Nc1ncnc2ccc(-c3cnc(N)nc3)cc12)c1ccccc1 (stereo not given) | 22.4% | 43.1% | 31.1% | 40% | 47% | 29.7% | 26.4% | 28.5% | 23.8% | 50.2%
20 | O=C(CSc1nc2ccccc2c(=O)n1-c1ccccc1)N/N=C/c1ccc(Oc2ccc(Cl)cc2)cc1 | 60.8% | 59.1% | 60.1% | 33.2% | 15.2% | 58.7% | 71.2% | 66.6% | 14% | 62.4%
21 | O=C(Nc1ccc(N=Cc2c(O)[nH]c3ccccc23)cc1)Nc1ccc(S(=O)(=O)Nc2ncccn2)cc1 | 97.4% | 104% | 99% | 101% | 103% | 94.1% | 100% | 103% | 101% | 120%
22 | Oc1ccc(-c2nc3ccc(/C(=N\N=C\c4ccc(Cl)cc4)c4ccccc4)cc3[nH]2)cc1 | 71.1% | 75.4% | 93.4% | 91.7% | 86.6% | 52.9% | 84.1% | 84.1% | 57.4% | 91%
23 | CN1CCN(Cc2ccc(NC(=O)c3cncc(C#Cc4cnc5ccc(N6CCOCC6)nn45)c3)cc2C(F)(F)F)CC1 | -53.9% (active) | -71.2% (active) | -46.3% (active) | -20.3% (active) | -92.8% (active) | -7.08% (active) | -95.9% (active) | -62.2% (active) | -93.8% (active) | -76.4% (active)
24 | C[C@H]1OCC2(CCN(c3cnc(C(=O)Nc4cc(F)cc5cccnc45)cn3)CC2)[C@H]1N | 14.5% | 30.3% | 62.9% | 73.5% | 66.3% | 50.8% | 93.2% | 31.7% | 33.2% | 61.4%

From PubChem BioAssay (NCI)
